Screening results deposited in PubChem BioAssay by National Center for Advancing Translational Sciences (NCATS).
FMDV antiviral – High Throughput Screening for Foot and Mouth Disease Virus Antivirals. FMDV antiviral cell-based qHTS. 410,000 tested, 1.2% active. Potency, µM (doses to about 57.9 µM), most hits filed as inhibitors. AID 1159524, 2015; calls by dose curve; tested in HEK293T cells; further: read-out not given here; nearly all actives have a fitted effect of over 45% in size
Shiga inhibitor – A qHTS for Small Molecule Inhibitors of Shiga Toxin. inhibition, % at 38.7 µM. Vero cells, Shiga toxin protein synthesis inhibition reporter. 290,000 tested, 9.2% active; in the data active means inhibition mostly above about 28%, no sharp cut-off; inactive means mostly below about 43%
Sm TGR inh – qHTS Assay for the Inhibitors of Schistosoma Mansoni Peroxiredoxins; Schistosoma mansoni thioredoxin glutathione reductase (TGR), Q962Y6; purified TGR, DTNB reduction, TNB absorbance 405 nm; Potency, µM (highest dose often 114 µM), hits mostly inhibitors; 360,000 tested, 3% active; AID 485364, 2010; active means well fitted inhibition curve with a large enough effect; inconclusive means small, poorly fitted or top-dose-only effect; inactive means no such curve, though single readings can be large or run the other way; further: nearly all actives have a fitted effect of over 60% in size
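Kinetic colorimetric format: TGR-catalysed, NADPH-driven DTNB reduction monitored via TNB absorbance. Enzyme dispensed at 20 nM; compound exposure 15 min at room temperature before reaction start.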
Cycloheximide cs – Cycloheximide Counterscreen for Small Molecule Inhibitors of Shiga Toxin | max response, % | 300,000 tested, 12% active | AID 2314, 2010 | cell reporter, cycloheximide protein synthesis inhibition counterscreen; in the data active means max response mostly above about 13%, no sharp cut-off; inactive means mostly below about 14%; further: read at 38.3 µM for the half of the compounds with a filed dose
Hits are given with their value; n = inactive; u = inconclusive; x = no result given; + = active, no number; ! = repeats disagree. Shown are actives, neighbours in structure and some others; about 12% of the full set was active somewhere.

SMILES	FMDV antiviral	Shiga inhibitor	Sm TGR inh	Cycloheximide cs
CCOC(=O)c1nnn2c1nc(N1CCOCC1)c1ccccc12	n	n	n	n
S=C(Nc1ccc(Oc2ccccc2)cc1)NC1CCCCCC1	n	n	n	n
COc1ccccc1NC(CC(=O)c1ccccc1)C(=O)OCC(=O)c1ccc(Br)cc1 (configuration not stated)	n	115	n	102
COc1cc(/C=N/N=C(/N)c2nonc2N)cc(Br)c1OCc1cccc(C)c1	u	n	n	21
CCOC(=O)c1ccc(NC(=O)C23CCC(C)(C(=O)O2)C3(C)C)cc1 (configuration not stated)	n	65.1	n	49.8
C/C(=N\NC(=O)CN1CCCCC1)c1cccc([N+](=O)[O-])c1	n	x	x	x
O=C(Cc1ccccc1)c1ccc(Cl)cc1	n	60	n	32
COc1ccc(C(=O)OCC(=O)Nc2sccc2C(N)=O)cc1OC	u	n	n	9.3
CCOC(=O)c1cc(OC(=O)c2ccc(C)cc2)n(-c2ccccc2)n1	n	x	n	x
CCOc1ccc(NC(=O)CC2C(=O)N(c3cccc(C)c3)C(=O)N2Cc2cccs2)cc1 (configuration not stated)	n	x	n	x
O=C(CSc1ccccc1)Nc1ccc2sccc2c1	n	45	n	45
COc1ccc(OCc2cc(C(=O)NCC3CCOCC3)no2)c(Cl)c1	n	54	n	51
COc1ccc(C(=O)N[C@H](C(=O)NCCc2ccc3c(c2)OCCO3)C(C)C)cc1	n	x	x	x
CCc1cccc(NC(=O)c2nnn(Cc3ccc(SC)cc3)c2N)c1	n	x	n	x
NCCC(=O)N[C@H](Cc1cnc[nH]1)C(=O)O	n	x	x	x
O=C(CCS(=O)NCc1ccccc1)NCc1ccccc1 (configuration not stated)	x	n	31.6µM	n
Cc1ccc(NC(=O)c2ccc(F)cc2)nc1	n	n	n	n
COc1ccc(NC(=O)CN2CCCC2c2cccs2)cc1S(=O)(=O)N1CCCCC1 (configuration not stated)	40µM	x	n	x
O=c1c2cc(Br)ccc2nc2n1CCCCC2	n	n	n	29
Cc1oc2ccc(O)c(CN3CCCC3)c2c1C(=O)Nc1cccc(Cl)c1C	n	x	n	x
CCOc1ccc(CNC(=O)Nc2ccccc2)cc1	n	48.5	n	22.1
COC(=O)c1ccc(NC(=S)NC(=O)C2CCC2)cc1	n	63.9	u	25.8
Cc1ccc(NC(=O)c2cccc(OCc3c(C)noc3C)c2)cc1	n	n	n	29
CN(C)C(/C=C/Nc1cccc([N+](=O)[O-])c1)=C(C#N)C#N	n	n	n	n
COC(c1ccccc1)c1nnc(CCC(=O)N(C)C(C2CC2)C2CC2)o1 (configuration not stated)	n	84	n	50
SMILES	FMDV antiviral	Shiga inhibitor	Sm TGR inh	Cycloheximide cs
CCNS(=O)(=O)c1ccc(NC(=O)Nc2ccccc2OC)cc1	n	n	n	9.5
O=C(N[C@@H](Cc1ccccc1)C(=O)N[C@@H](Cc1ccccc1)C(=O)O)OCc1ccccc1	n	x	n	x
CC(=O)N1CCC2(CCCN(C(c3ccccc3)c3ccccc3)C2)CC1	n	x	x	x
Cc1ccc(S(=O)(=O)c2cnc(SCC(=O)Nc3cccc(Cl)c3)nc2N)cc1C	u	x	n	x
COc1ccc(-n2c(CNC(=O)c3cccc(OC)c3OC)nnc2SC)cc1	n	x	x	x
O=C(Nc1ccc2[nH]c(=S)sc2c1)Nc1ccccc1F	n	70	n	70
CCOC(=O)N1CCc2c(sc3c2c(=O)n(Cc2ccccc2)c(=O)n3Cc2ccccc2Cl)C1	u	x	n	x
CC1(C)Cc2ccccc2-c2nnc(SCc3ccccc3)n21	x	n	n	11
Cc1ccc(C(=O)/C=C/Nc2cccc([N+](=O)[O-])c2)o1	n	63	n	64
CCCSc1ncc(Cl)c(C(=O)Nc2c(C(=O)Nc3ccc(C)cc3)oc3ccccc23)n1	n	x	n	x
CCC(Sc1ncccc1C(=O)OCCN1CCCC1=O)C(=O)NCc1ccco1 (configuration not stated)	n	n	45µM	n
COc1ccc(NC(=O)c2ccc(S(=O)(=O)N(C)C)cc2)cc1	n	n	n	n
CC1=C(c2ccc(C(C)C)cc2)S(=O)(=O)NC1=NCc1ccccc1Br	n	x	n	x
CCOC(=O)c1[nH]c(=O)[nH]c1COC(=O)c1cc2ccccc2o1	n	n	4.5µM	n
COc1ccc(-c2nc3cnc(N4CCOCC4)nc3n(Cc3cccc(OC)c3)c2=O)cc1	n	x	x	x
COc1ccc(S(=O)(=O)NCCc2nnc3ccc(SCC(=O)Nc4cc(C)cc(C)c4)nn23)cc1	n	x	n	x
COC(=O)CCCC1=CC2=C(c3ccccc3)C(=O)C(C)(OC(=O)C3CCCC3)C(=O)C2=CN1C1CCCCC1 (configuration not stated)	n	n	20µM	n
c1ccc(CCc2ccccc2-c2nc(-c3cccnc3)no2)cc1	u	n	n	n
CC(C)NC(=O)c1cn([C@H]2CC[C@@H](NC(=O)/C=C/c3cccs3)CC2)nn1	n	x	x	x
O=C(Nc1ccc(F)cc1)c1cc(Cl)sc1Cl	n	77	n	29
CN1c2ccccc2-c2nc(SCC(=O)Nc3ccccc3)ncc2S1(=O)=O	n	x	n	x
CN(C)S(=O)(=O)c1cccc(C(=O)OCC(=O)Nc2sccc2C(N)=O)c1	14µM	n	n	n
COc1cc(C(=O)OCC(=O)Nc2sccc2C(N)=O)cc(OC)c1OC	u	n	n	n
NCC(=O)N[C@@H](CCCN=C(N)N)C(=O)NCC(=O)N[C@@H](CCC(=O)O)C(=O)N[C@@H](CO)C(=O)O	x	n	x	n
COc1cc(NC(=O)CCc2c(C)nc3c4c(C)cc(C)nc4nn3c2C)cc(OC)c1	u	x	n	x
SMILES	FMDV antiviral	Shiga inhibitor	Sm TGR inh	Cycloheximide cs
COc1ccc(C(C)C)cc1S(=O)(=O)N1CC(C)OC(C)C1 (configuration not stated)	n	n	n	n
COc1cccc2[nH]c(=O)c(-c3ccccc3)cc12	n	120.5	n	61.2
CCCCCOc1ccc(C(=O)N(Cc2ccccc2)C2CCS(=O)(=O)C2)cc1 (configuration not stated)	n	x	n	x
COc1ccc(NC(=O)c2sc3nc(C)cc(C)c3c2N)c(OC)c1	n	x	x	x
Cc1ccc(C(=O)CCC(=O)NCc2ccc(Cl)cc2)cc1	n	x	u	x
Cc1ccccc1Oc1ccc(Oc2ccccc2C)nn1	x	116.4	n	30.7
CC(=O)c1cccc(NC(=O)c2ccc(CN3CCc4ccccc4C3)cc2)c1	u	n	n	12.5
S=C(Nc1ccc(Cl)cc1Cl)NC1CCCCC1	n	n	n	n
O=C(Nc1nnc(S(=O)(=O)N2CCCc3ccccc32)s1)c1ccc(Cl)cc1	n	x	n	x
CCc1ccc(NCCC(=O)c2ccc(Cl)cc2)cc1	x	n	u	n
COc1ccc(NC(=O)C23CCC(C)(C(=O)O2)C3(C)C)cc1 (configuration not stated)	n	n	n	n
CCN(CC)c1ccc(/C=N/NC(=O)c2ccco2)cc1	n	52.5	n	49.2
CC1CCN(S(=O)(=O)c2cc(C(=O)NCc3ccc(N(C)C)cc3)n(C)c2)CC1	n	x	n	x
O=C(C1CCCN(S(=O)(=O)c2cccc3nsnc23)C1)N1CCc2ccccc21 (configuration not stated)	25µM	n	n	n
Cc1cc(C)c2c(N)c(C(=O)NC3CC3)sc2n1	n	n	n	n
